The values below come from PubChem BioAssay AID1347416 (National Center for Advancing Translational Sciences (NCATS), 2020).

Among all 4,100 compounds or so, about 1,600 (39%) were called active. Inconclusive results (about 25%) are left out. The list shows a part of the results. Values without a mark were called inactive. Calls come from the whole dose curve; as a rule, active = well fitted inhibition curve with a large enough effect; inconclusive = small, poorly fitted or top-dose-only effect; inactive = no such curve, though single readings can be large or run the other way.
% is set by controls: 0 for no effect and ±100 for the full control effect; potency is the fitted concentration of half-maximal effect.

The assay in a line: qHTS Validation assay for Inhibitors of Plasmodium falciparum Dd2 growth in vitro. Note: nearly all actives have a fitted effect of over 70% in size. As to conditions: P. falciparum Dd2 in RBCs, SYBR Green growth, 72 h; series mostly up to 28.7 µM; activity change, negative = inhibition: at the top concentration. From the text: Malaria, a parasitic disease spread to humans through the bite of a Plasmodium infected Anopheles mosquito, continues to be a global health burden affecting millions of people, with an estimated 228 million cases and 405,000 deaths in 2018. Concerns about safety and limitations of current antimalarial treatments strongly emphasize the need to develop new therapeutic options. The scarce number of chemotypes and validated drug targets with efficacy against the liver stage, have hindered development of new antimalarials. To address this, a chemoprophylactic drug discovery effort was conducted through a combined phenotypic high-throughput asexual blood stage and liver stage screen, providing a robust foundation to identify liver-stage active lead chemotypes. Compounds were initially screened against Plasmodium falciparum Dd2 strain parasites using a in vitro SYBRGreen-1 based 72 hr proliferation assay to identify novel chemotypes to advance to liver stage assays. NIH/NCATS Early Translation Branch Assay Submitter (PI): Anton Simeonov Ph.D.
[…] Assay Protocol: PROTOCOL TABLE (as described by Inglese et al., 2007) SEQUENCE No. (e.g., 1, 2, 3, etc.); PARAMETER (e.g., Cells, Incubation, Reagent, etc.); VALUE; DESCRIPTION SEQUENCE, Parameter, Description 1; Reagent; 3 uL complete malaria growth medium, 1536 TC treated Black clear bottom plate 2; Controls; 23 nL positive control artesunate (300 nM final) to column 1; Neutral control DMSO to columns 2-4 3; Compound; 23 nL of compounds in dose response concentration (29 uM to 0.5 nM final) 4; Reagent; 5 uL malaria infected red blood cells (2.5% hematocrit final, 0.3% parasitemia 5; Time; 72 hours at 37C (5% O2, 5% CO2, 90% N2; 95% Rh) 6; Reagent; 2 uL lysis buffer/SYBRGreen-1, 25 sec shake immediately following dispense 7; Time; ~16 hours at 37C (5% O2, 5% CO2, 90% N2; 95% Rh) 8; Detector; EnVision (PerkinElmer) bottom read at 485/14nm excitation and 535/25 nm emission NOTES (numbers refer to sequence above): 1; Complete Malaria Growth Media: 1X RPMI-1640 w/L-glutamine, 5.5g/L Albumax II, 367 uM Hypoxanthine, 25 mM HEPES, 0.25% Sodium Bicarbonate, 35 uM Gentamicin sulfate 2; Controls were added using the Kalypsis Pintool (Wako USA) equipped with 1536 pinhead 3; Compounds were added in a 7-point, titration with a high final concentration of 29 uM by Pintool from seven inter-plate titrations of library plates and two DMSO control plates at the beginning and end (see Yasgar et al., 2008). 4; Red blood cells infected with Plasmodium falciparum Dd2 parasites were used. 6; Lysis buffer: 20 mM Tris-HCl, 10 mM EDTA, 0.16% Saponin, 1.6% Triton-X, 10X SYBR Green. REFERENCE: Inglese J, Shamu CE, Guy RK. 2007. Reporting data from high-throughput screening of small-molecule libraries. Nat Chem Biol. doi:10.1038/nchembio0807-438 Yasgar A, Shinn P, Jadhav A, Auld D, Michael S, Zheng W, Austin CP, Inglese J, Simeonov A. 2008. Compound Management for Quantitative High-Throughput Screening. J Lab Autom 13:79-89. doi:10.1016/j.jala.2007.12.004
For the compound `Cc1nn(C)cc1CN(C)C(=O)CC12CC3CC(CC(C3)C1)C2`, the “activity change, negative = inhibition” value is 21.6%.

As for `CC1=C[C@@H](CNCc2cccnc2)[C@H](C(C)C)C[C@H]1Cc1nnc(-c2ccc([N+](=O)[O-])cc2)o1`, the Potency was 5.31 µM (active).

As to `COc1ccc(C(=O)N2CCC(Cc3nc(-c4ccccc4)n[nH]3)CC2)cc1OC`, the “activity change, negative = inhibition” value is -19%.

`COc1ccc(-c2nc3ccccc3s2)cc1NC(=O)c1cc2ccccc2o1`: the “activity change, negative = inhibition” value is -22%.

As to `COc1ccc(-c2noc(-c3cccn3CC(=O)Nc3ccccc3F)n2)cc1F`, the Potency was 4.22 µM (active).

Regarding `CC(=O)N(C)C1=C(N2CCOCC2)C(=O)c2ccccc2C1=O`, the Potency is 0.842 µM (active).

As to `CCOC(=O)COn1c(-n2nc(C)cc2C)nc2ccccc2c1=O`, the Potency is 9.44 µM (active).

Regarding `Cc1nnc(-c2cc(Nc3cccc(N(C)C)c3)ccn2)n1Cc1ccccc1`, the “activity change, negative = inhibition” value is -11% [at 43.1 µM].

`CC1=C[C@@H](CN2CCC[C@H]2CO)[C@H](C(C)C)C[C@H]1Cc1nnc(-c2ccc(N(C)C)cc2)o1`: the Potency was 13.3 µM (active).

Turning to `COc1ccc(CC(=O)NCc2ccccn2)cc1OC`, the Potency is 7.5 µM (active).

Take `CO[C@H]1C(=O)N(C2CCN(S(=O)(=O)c3cccnc3)CC2)[C@H]1c1ccncc1`: the “activity change, negative = inhibition” value was -3.7%.

As to `N#Cc1cc(C(=O)c2cc(Br)ccc2O)cn(C2CCCCC2)c1=O`, the Potency is 0.668 µM (active).

Take `Cc1ccc(-c2cc3c(=O)n(CCNC(=O)c4cccnc4)ccn3n2)c(C)c1`: the “activity change, negative = inhibition” value is -19.2%.

On to `Nc1nc(C2CC(NC(=O)c3csc4c3CCCC4)C2)cc(=O)[nH]1` (stereo not given), for which the “activity change, negative = inhibition” value is 19.5%.

`COc1nc(N(C)S(=O)(=O)c2ccc(C)cc2)nc(C)c1Br`: the “activity change, negative = inhibition” value was 21.9%.

As for `O=S(=O)(c1ccc(F)cc1)N1CCN(C(=S)NC2CC2)CC1`, the Potency was 3.35 µM (active).

Take `COc1cccc(C(=O)N2CCCC(Cc3noc(-c4ccncc4)n3)C2)c1` (stereo not given): the “activity change, negative = inhibition” value was 8.6%.

With `CC(C)(C)N1C(=O)c2ccc(C(=O)Nc3ccc(-c4nc5ccccc5[nH]4)cc3)cc2C1=O`, the Potency was 6.68 µM (active).

Turning to `CCOC(=O)c1ccc(Nc2nnc(C(C)(C)C)c(=O)[nH]2)cc1`, the Potency is 13.3 µM (active).

`Cc1cn2nc(C(=O)N3CCC(NC(=O)c4ccc(F)cc4)CC3)cc2c(=O)[nH]1`: the “activity change, negative = inhibition” value is 9.32%.

With `CCOC(=O)c1c(CNc2ccncc2)n(C)c2cc(Br)c(O)cc12`, the Potency is 2.66 µM (active).

Regarding `O=C(CCc1nc2ccccc2[nH]1)N1C[C@@H](CO)[C@H](c2ccccn2)C1`, the “activity change, negative = inhibition” value was 41.4%.

For `COc1ccccc1CNC(=O)[C@@H](C)C1CC[C@@]2(C)CC[C@H](NC(=O)c3cncnc3)[C@@H](C)[C@@H]2[C@H]1O` (stereo not given in full), the Potency is 2.37 µM (active).

On to `O=C1C2=C(Nc3ccccc3SC2c2ccco2)c2ccccc21` (stereo not given), for which the Potency was 4.73 µM (active).

With `Cc1ccc2nc(CCc3ccc(N)cc3)[nH]c2c1`, the “activity change, negative = inhibition” value was 19.4%.

For `O=C(CCc1nc2cccnc2n1Cc1ccccc1)NCc1cccc(Cl)c1`, the “activity change, negative = inhibition” value was 12.7%.

Take `S=C(NCc1ccccc1)N1CCn2cccc2C1c1cccnc1` (stereo not given): the Potency was 9.44 µM (active).

On to `C#CCN1c2ccccc2Sc2cccnc21`, for which the Potency is 6.68 µM (active).

As to `COc1cc(C(=O)NC2CCN(c3cc(-c4ccccc4)[nH]n3)CC2)cc(OC)c1OC`, the Potency was 5.96 µM (active).

Turning to `COc1ccc(C2=C(Nc3ccccc3)c3ccccc3C2=O)cc1`, the Potency is 9.44 µM (active).

For `CCOC(=O)c1c(S(=O)(=O)N2CCC(C(=O)Nc3ccc(OCC)cc3)CC2)c(C)n(C)c1C`, the “activity change, negative = inhibition” value is 0%.

On to `CC1=C[C@@H](CNCc2cccnc2)[C@H](C(C)C)C[C@H]1Cc1nnc(-c2ccc(N(C)C)cc2)o1`, for which the Potency was 5.31 µM (active).

For `Cc1cccc(CNC(=O)Cn2nc(C)c3nn(-c4ccc(Cl)cc4)c(C)c3c2=O)c1`, the “activity change, negative = inhibition” value is 33.4%.

`CCc1cc(=O)oc2cc(C)cc(OCC(=O)C(C)(C)C)c12`: the Potency is 11.9 µM (active).

As for `COc1cc(Cc2cc(N)nc(N)n2)cc(OC)c1OC`, the “activity change, negative = inhibition” value was 46.1%.

With `O=C(NCC1CCCCC1)c1cc2ccccc2cc1O`, the Potency is 9.44 µM (active).

Consider `O=C(NCCc1ccncc1)c1ccc(-c2nnc3ccc(NC(=O)C4CCC4)cn23)cc1`, for which the Potency is 2.99 µM (active).

On to `CC(C)CN1CCN(C(=O)CCC[C@@H]2[C@H]3CCCN4CCC[C@@H](CN2Cc2cccnc2)[C@@H]34)CC1`, for which the “activity change, negative = inhibition” value was -17%.

Regarding `Cc1ccc2c(c1)COc1c3ccc(C(=O)O)cc3nn1-2`, the “activity change, negative = inhibition” value was 5.75%.

In the case of `CCNc1ncnc2sc3c(c12)CCN(Cc1ccc[nH]1)C3`, the “activity change, negative = inhibition” value is -12.8%.

Regarding `COC(=O)c1cc(C(=O)c2ccc(Cl)cc2Cl)cn1C`, the Potency is 13.3 µM (active).

As to `COc1cc(Br)c(C(C)NC(=O)c2cccc(Br)c2)cc1OC` (stereo not given), the Potency was 2.11 µM (active).

In the case of `Cc1cccc(Oc2nc(-c3ccccn3)nc3ccccc23)c1`, the Potency is 7.5 µM (active).

In the case of `Nc1nc2[nH]cc(CCc3ccc(C(=O)N[C@@H](CCC(=O)O)C(=O)O)cc3)c2c(=O)[nH]1`, the Potency was 7.5 µM (active).

Take `COc1ccccc1N1CCN(C(=O)CNS(=O)(=O)c2ccc(Br)s2)CC1`: the “activity change, negative = inhibition” value is 40.1%.
